Source: PubChem BioAssay
This is a sample that favours compounds with a hit; in the whole collection about 10% have one here.
Luciferase inh – blocks purified firefly luciferase enzyme activity | Potency, µM (titrated, usually from 115 µM), hits mostly inhibitors | 76,000 tested, 2.5% active | AID 1347043 | purified P. pyralis luciferase, luminescence, biochemical; further: nearly all actives have a fitted effect of over 65% in size
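Purified 10nM P. pyralis luciferase with 10uM D-luciferin and 10uM ATP in 50mM Tris acetate pH 7.5, 10mM Mg acetate, 0.01% Tween-20, 0.05% BSA. qHTS titration; luminescence read by CCD imager.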
hNpr1 antagonist – human Npr1 receptor antagonism; P16066; HEK293 hNpr1 GloSensor cGMP, ANP-stimulated luminescence; Potency, µM (highest dose often 46.3 µM), inactives show at the highest dose activity change, negative = inhibition, most hits filed as inhibitors; 76,000 tested, 1.6% active; calls by dose curve; further: nearly all actives have a fitted effect of over 60% in size
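HEK293 cells stably expressing human Npr1 and cGMP GloSensor pGS-40F, loaded 2 h with 2% GloSensor reagent, given compound 30 min at room temperature. Luminescence read before and 20 min after 0.1 nM hNppA.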
3T3 cytotox – kills NIH 3T3 cells; NIH 3T3 viability, CellTiter-Glo ATP luminescence, 48-72 h; Potency, µM (doses to about 96.7 µM), without a hit: top-dose activity change, negative = cytotoxicity, most hits filed as inhibitors; 94,000 tested, 4.3% active; AID 1345082; further: nearly all actives have a fitted effect of over 55% in size
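Mouse fibroblast NIH 3T3 cells, 400 per well, received compound via pintool and were incubated for 48 or 72 hr prior to CellTiter-Glo ATP luminescence measurement.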
GPT2 inhibitor – blocks human glutamate pyruvate transaminase 2. 100,000 tested, 0.25% active. AID 1671188. Potency, µM (series often up to 57.7 µM), for inactives: at the highest dose activity change, negative = inhibition, hits mostly inhibitors. Q8TD30. Recombinant GPT2, coupled pyruvate oxidase/HRP Amplex Red fluorescence; further: nearly all actives have a fitted effect of over 60% in size
Target sequence (Q8TD30 whole entry, looked up): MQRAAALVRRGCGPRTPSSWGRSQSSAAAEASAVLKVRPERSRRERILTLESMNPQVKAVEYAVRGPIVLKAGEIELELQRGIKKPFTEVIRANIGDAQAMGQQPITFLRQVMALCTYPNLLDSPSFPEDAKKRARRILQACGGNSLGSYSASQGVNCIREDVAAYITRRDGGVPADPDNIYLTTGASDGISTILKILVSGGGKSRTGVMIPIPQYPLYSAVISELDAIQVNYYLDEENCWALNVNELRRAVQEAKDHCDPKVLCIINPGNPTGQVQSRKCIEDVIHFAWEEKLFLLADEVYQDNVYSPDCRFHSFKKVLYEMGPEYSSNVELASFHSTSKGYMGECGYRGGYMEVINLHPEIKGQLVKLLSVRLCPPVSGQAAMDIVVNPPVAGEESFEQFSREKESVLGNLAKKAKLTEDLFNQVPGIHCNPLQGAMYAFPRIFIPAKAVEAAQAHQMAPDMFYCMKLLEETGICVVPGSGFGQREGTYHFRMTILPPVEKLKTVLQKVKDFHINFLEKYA
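Inhibition is scored from Amplex Red fluorescence generated when pyruvate oxidase and HRP act on pyruvate released by GPT2. Reactions contain 10ng/uL enzyme, 250uM a-KG and 2mM L-alanine and run 30 min at room temperature.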
HEK293 tox – kills HEK 293 cells; HEK 293 viability, ATP luminescence (CellTiter-Glo), 48-72 h; Potency, µM (series often up to 115 µM), without a hit: at the highest dose activity change, negative = cytotoxicity, usual class: inhibitors; 94,000 tested, 6.6% active; AID 1345083; further: nearly all actives have a fitted effect of over 60% in size
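HEK 293 seeded at 250 cells/well receive compound via pintool. After 48 or 72 hr at 37 degree Celsius, 5% CO2 and 95% humidity, CellTiter-Glo is dispensed and luminescence read following 10 min at room temperature.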
Numbers without * were called inactive; [ ] = remark or other dose. Unless noted, the call rests on the fitted dose curve; in most records, active means well fitted curve in the direction sought with a large enough effect; inconclusive means small, poorly fitted or top-dose-only effect, or another doubt; inactive means no such curve, though single readings can be large; an effect the other way counts as inactive or inconclusive. On the % scale 0 is the no-effect control and ±100 the full control effect; potency means the concentration at half of the fitted maximal effect.

What do the screens show for `c1cnc2nc([C@H]3CCN(C4CCCCC4)C3)[nH]c2c1`?
Luciferase inh: 28µM*; hNpr1 antagonist: 4%[70.6 µM]; 3T3 cytotox: 2%[230 µM]; GPT2 inhibitor: 1%[88.5 µM]; HEK293 tox: -14%[230 µM]

Results for c1ccc(Cn2cc(CN3CCN(c4ccncc4)CC3)c(-c3cc4ccccc4o3)n2)cc1 ?
Luciferase inh: inactive; hNpr1 antagonist: 1%; 3T3 cytotox: 28µM*; GPT2 inhibitor: -3%; HEK293 tox: 40µM*

How did CN(C)CCCOCC1(C)COc2ccc(C(=O)Nc3cccc(Cl)c3)cc2N1 (stereo unspecified) do in these assays?
Luciferase inh: inactive; hNpr1 antagonist: -7%[70.6 µM]; 3T3 cytotox: inconclusive; GPT2 inhibitor: -6%[88.5 µM]; HEK293 tox: 35µM*

What do the screens show for `NC(=O)Cc1c[nH]c2ncc(-c3cccc(O)c3)cc12`?
Luciferase inh: inconclusive; hNpr1 antagonist: -2%[70.6 µM]; 3T3 cytotox: inconclusive; GPT2 inhibitor: 2%[88.5 µM]; HEK293 tox: 4%[230 µM]

How did O=C(c1cc(F)cc(F)c1)N1CCC(Cc2nc(-c3ccc(F)cc3)no2)CC1 do in these assays?
Luciferase inh: inactive; hNpr1 antagonist: inconclusive; 3T3 cytotox: inconclusive; GPT2 inhibitor: 2%; HEK293 tox: inconclusive

Results for CCCCCC(=O)N1CCC(=O)N(CC(=O)OCC)c2ccccc2C(OC)C1 (stereo unspecified) ?
3T3 cytotox: inconclusive; GPT2 inhibitor: 4%[27.3 µM]; HEK293 tox: inconclusive

What do the screens show for `O=C(c1ccc(F)c(F)c1)N1CCCN(c2cc(-c3ccc(F)cc3)[nH]n2)CC1`?
Luciferase inh: inactive; hNpr1 antagonist: -14%; 3T3 cytotox: -5%; GPT2 inhibitor: 0%; HEK293 tox: inconclusive

How did Cc1ccc(OCc2nc(C3CCCN3C(=O)Nc3ccc(C)c(F)c3)no2)cc1 (stereo unspecified) do in these assays?
Luciferase inh: inactive; hNpr1 antagonist: -23%; 3T3 cytotox: inconclusive; GPT2 inhibitor: -14%; HEK293 tox: 89µM*

What do the screens show for `Cc1nc(N2CCC(NC(=O)c3ccccc3Cl)CC2)cc(C(F)(F)F)n1`?
Luciferase inh: inactive; hNpr1 antagonist: -21%; 3T3 cytotox: -16%; GPT2 inhibitor: inactive; HEK293 tox: inconclusive

What do the screens show for `CC1=C[C@@H](CNCc2ccccc2O)[C@H](C(C)C)C[C@H]1Cc1nc2c(C)cccc2[nH]1`?
Luciferase inh: inactive; hNpr1 antagonist: inconclusive; 3T3 cytotox: inconclusive; GPT2 inhibitor: inactive; HEK293 tox: inconclusive

How did CC(=O)Nc1cccc(-c2cnc3n[nH]c(-c4ccccc4C)c3n2)c1 do in these assays?
Luciferase inh: inactive; hNpr1 antagonist: -23%[70.6 µM]; 3T3 cytotox: 45µM*; GPT2 inhibitor: -4%[88.5 µM]; HEK293 tox: 71µM*

Results for CCOC(=O)N1CCC(Oc2cnc3c(ccn3-c3cncnc3)c2)CC1 ?
Luciferase inh: inactive; hNpr1 antagonist: -8%[70.6 µM]; 3T3 cytotox: 10µM*; GPT2 inhibitor: 2%[88.5 µM]; HEK293 tox: -23%[172 µM]

How did O=C(Nc1ccc([C@@H](O)[C@H]2COCC(=O)N2Cc2ccc(F)cc2)cc1)c1ccccc1 do in these assays?
Luciferase inh: inactive; hNpr1 antagonist: -7%[70.6 µM]; 3T3 cytotox: inconclusive; GPT2 inhibitor: 1%[88.5 µM]; HEK293 tox: 100µM*

What do the screens show for `COc1ccc(CC(=O)N2CCN(c3nccc(Nc4ccccc4Cl)n3)CC2)cc1`?
3T3 cytotox: 40µM*; GPT2 inhibitor: inactive; HEK293 tox: inconclusive

What do the screens show for `CN1CCC(Oc2ncccc2NC(=O)c2ccncc2)C1` (stereo unspecified)?
Luciferase inh: inactive; hNpr1 antagonist: -1%; 3T3 cytotox: inactive; GPT2 inhibitor: -14%; HEK293 tox: 6%
